Bioassay records: PubChem, National Center for Advancing Translational Sciences (NCATS)
This is a sample that favours compounds with a hit; in the whole collection about 2.4% have one here.
GLS inhibitor: blocks human kidney-isoform glutaminase activity; O94925; 410,000 tested, 0.21% active; GLS enzymatic activity, qHTS titration; AID 624170; Potency, µM (doses to about 45.5 µM), hits mostly inhibitors
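Human kidney-isoform GLS in 45 mM KH2PO4 pH 8.2, 0.02% Tween-20, with compound, started with 1mM L-Glutamine (added stock). Glutamate oxidase/HRP/Amplex red coupled fluorescence read at start and after 30 min at RT.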
POLH inh: DNA polymerase eta (human) inhibition; 390,000 tested, 1.2% active; Potency, µM (highest dose often 114 µM), actives largely listed as inhibitors; AID 588591; Q9Y253; recombinant Pol eta, fluorescent DNA replication assay
Target sequence (Q9Y253 whole entry, looked up): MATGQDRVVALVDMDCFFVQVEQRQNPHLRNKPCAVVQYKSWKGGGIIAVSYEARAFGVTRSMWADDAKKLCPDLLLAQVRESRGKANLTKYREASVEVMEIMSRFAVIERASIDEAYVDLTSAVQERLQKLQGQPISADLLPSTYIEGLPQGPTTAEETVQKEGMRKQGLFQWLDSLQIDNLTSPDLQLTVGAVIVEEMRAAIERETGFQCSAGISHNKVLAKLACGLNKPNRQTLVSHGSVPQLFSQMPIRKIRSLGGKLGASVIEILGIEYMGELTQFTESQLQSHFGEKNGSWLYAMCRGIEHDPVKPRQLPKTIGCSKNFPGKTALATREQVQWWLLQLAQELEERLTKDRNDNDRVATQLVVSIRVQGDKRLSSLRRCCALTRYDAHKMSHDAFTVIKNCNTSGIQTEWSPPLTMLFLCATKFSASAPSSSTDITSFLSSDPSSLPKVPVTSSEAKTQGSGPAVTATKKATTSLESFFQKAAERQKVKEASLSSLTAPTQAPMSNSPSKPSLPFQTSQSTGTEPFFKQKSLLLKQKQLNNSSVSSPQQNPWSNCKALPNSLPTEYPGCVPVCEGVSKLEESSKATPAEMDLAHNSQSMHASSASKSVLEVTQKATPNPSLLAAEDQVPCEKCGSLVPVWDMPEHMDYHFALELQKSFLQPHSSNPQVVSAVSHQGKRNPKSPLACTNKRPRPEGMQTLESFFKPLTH
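Fluorescent replication assay: 50 nM final substrate added after a 15 min room-temperature compound preincubation with 10 nM enzyme. Signal taken at 0 min and again at 10 min.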
GCN5L2 inh: GCN5L2 (KAT2A) acetyltransferase inhibition | Q92830 | GCN5L2 HAT assay, ThioGlo1 CoA-SH fluorescence | Potency, µM (series often up to 58.9 µM), most hits filed as inhibitors | 390,000 tested, 0.21% active
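Free CoA generated was detected with ThioGlo1 (50uM) fluorescence at Ex340nm/Em540nm, read immediately and after 20 min at room temperature. Enzyme, 20 nM in HEPES pH 7.5 buffer, saw compounds 15 min before adding 75uM H3(1-25) peptide and 70uM acetyl-CoA.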
POLB inh: DNA polymerase beta (human) inhibition; Pol beta primer extension/strand displacement, fluorescence kinetic; AID 485314; 340,000 tested, 1.3% active; Potency, µM (doses to about 114 µM), usual class: inhibitors
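Curves were derived by four-parameter Hill fits of normalized qHTS data. The kinetic fluorescent primer-extension read was taken at 0 and 10 min after 50 nM substrate, following a 15 min room-temperature preincubation of 10 nM enzyme with compounds.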
POLI inh: inhibitors of human DNA polymerase iota | Potency, µM (series often up to 115 µM), usual class: inhibitors | 390,000 tested, 1% active | Pol iota fluorescent replication assay, 10 min
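Pol iota at 10 nM preincubated 15 min with compounds at room temperature; reaction started with fluorescent substrate, 50 nM final. Fluorescence read kinetically at 0 and 10 min; buffer-only wells as negative control.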
Pol kappa inh: DNA polymerase kappa (human) inhibition. 400,000 tested, 0.53% active. Q9UBT6. purified Pol kappa, fluorescent DNA synthesis assay, 10 min. Potency, µM (doses to about 107 µM), usual class: inhibitors
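Readout: fluorescence, taken kinetically at 0 and 10 min. Conditions: 10 nM Pol kappa, 15 min RT compound preincubation, 50 nM substrate final. Controls: enzyme-free buffer wells.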
Of the large screens only hits and unclear results are named; the others gave an inactive call. Calls come from the whole dose curve; as a rule, active = well fitted inhibition curve with a large enough effect; inconclusive = small, poorly fitted or top-dose-only effect, or another doubt; inactive = no such curve, though single readings can be large or run the other way.

CCC(=O)N1CCc2cc(Br)cc(S(=O)(=O)N3CCCC(C(=O)NCc4ccccc4)C3)c21 (stereo unspecified)	POLI inh 79.4µM
Nc1cccc2[nH]cnc12	none (no result: GLS inhibitor, POLH inh, GCN5L2 inh, POLB inh)
Cc1ccccc1-c1cc2c(nn1)-c1ccccc1C2=O	POLI inh 15.8µM
Cc1ccc(C2C(C#N)=C(N)SC(N)=C2C#N)c(C)c1	POLI inh 25.1µM
S=c1[nH]nc(-c2ccccn2)n1/N=C/c1ccc(-c2ccccc2Cl)o1	GCN5L2 inh inconclusive, POLB inh 22.4µM
S=c1[nH]nc(-c2ccccc2)n1/N=C/C=C/c1ccco1	GLS inhibitor inconclusive, POLB inh 45µM
O=C1CCCC/C1=C\Nc1ccc(S(=O)(=O)Nc2cnc3ccccc3n2)cc1	GCN5L2 inh 22.4µM, POLI inh inconclusive
COC(CNC(=O)c1cccnc1)OC	none
Cc1ccc(NCc2cccn2-c2nnc(N3CCC(C(=O)NCc4ccc(F)cc4)CC3)s2)cc1	none (no result: POLH inh)
Clc1ccc[n+](CCCCC[n+]2cccc(Cl)c2)c1	none (no result: GLS inhibitor, POLH inh, GCN5L2 inh, POLB inh)
CC(C)N1CCN(Cc2cccc(-c3ccco3)c2)CC1CCO (stereo unspecified)	POLB inh 10µM
C/C(=N\O)c1ccc(OCC(=O)N2CCCCC2)cc1	none (no result: POLH inh, GCN5L2 inh, POLB inh, POLI inh, Pol kappa inh)
CC1CCCCC1NC(=O)COC(=O)c1ccc([N+](=O)[O-])o1 (stereo unspecified)	POLH inh 89.1µM, POLI inh 31.6µM (no result: POLB inh)
CC(NS(=O)(=O)c1ccccc1)C(=O)NC1CCCC1 (stereo unspecified)	POLH inh 79µM, POLB inh inconclusive
Cc1c(C(=O)Nc2cccc(C#N)c2)sc2nc3n(c(=O)c12)CCCCC3	none
Cc1ccc2nc(Cl)c3cc(C(=O)N4CCCC(C)C4)sc3c2c1 (stereo unspecified)	POLB inh inconclusive
COc1cccc(Nc2ncc3nc(-c4ccccc4)c(=O)n(C)c3n2)c1	none (no result: GLS inhibitor, POLH inh, POLB inh, POLI inh)
COc1ccc2[nH]c(=O)c(CN(C3CCCCC3)C(c3nnnn3Cc3ccco3)C(C)C)cc2c1 (stereo unspecified)	POLH inh 17.8µM, POLB inh 35.5µM, POLI inh 15.8µM, Pol kappa inh inconclusive
Cc1cc(C(=O)N2CCN(S(=O)(=O)c3ccccc3C#N)CC2)c(C)o1	none (no result: POLB inh)
COc1ccc(-c2nnc(Nc3nc4c(OC)cccc4s3)o2)c(OC)c1	POLH inh inconclusive, POLI inh inconclusive
Cc1ccc(-c2cc(C(=O)N3CCOCC3)c3ccccc3n2)o1	GCN5L2 inh 22.4µM, POLI inh 79.4µM (no result: POLB inh)
O=C(CSc1nnc2c(n1)[nH]c1ccccc12)N1CCCCC1	none
COc1ccc(S(=O)(=O)N(CCc2ccccc2)CC(=O)Nc2cc(Cl)ccc2C)cc1	POLI inh 89.1µM, Pol kappa inh inconclusive
O=C(CCCn1c(=S)[nH]c2cc3c(cc2c1=O)OCO3)NCc1cccc(Cl)c1	POLI inh 45µM, Pol kappa inh inconclusive
N#C/C(=C\c1c(Oc2ccc(F)cc2)nc2ccccn2c1=O)c1nc2ccccc2s1	POLB inh inconclusive, POLI inh 20µM, Pol kappa inh inconclusive
CC(Sc1nnc2c(n1)[nH]c1ccccc12)C(=O)NC1CCCCC1 (stereo unspecified)	POLB inh 44.7µM
CCCCCC(=O)Cc1cc(O)cc2c1C(=O)Oc1cc(O)c(C(=O)O)c(CCCCC)c1O2	POLH inh 18µM, POLB inh 45µM, POLI inh 71µM, Pol kappa inh 79µM
COc1ccc2[nH]c(C)cc2c1	none (no result: GLS inhibitor, POLH inh, GCN5L2 inh, POLB inh)
O=C1c2ccccc2-c2onc3c(Oc4ccccc4)cc(O)c1c23	POLB inh 35.5µM (no result: GLS inhibitor, POLH inh, POLI inh, Pol kappa inh)
C#CCOCCOCCOCCNc1nc(N2CCN(C(=O)Cn3cc(CCCCN)nn3)CC2)nc(N2CCN(C(=O)Cn3cc(CCCN=C(N)N)nn3)CC2)n1	POLI inh 35.5µM, Pol kappa inh inconclusive (no result: POLB inh)
CCCCCCCCCCCC[N+](C)(C)Cc1ccccc1	none (no result: POLH inh, GCN5L2 inh, POLB inh, POLI inh, Pol kappa inh)
O=C(Nc1cccc(C(F)(F)F)c1)c1cc2ccc3cccnc3c2[nH]1	POLI inh inconclusive
Cc1cccc(-c2noc(-c3ccc(NCC4CCCO4)c([N+](=O)[O-])c3)n2)c1 (stereo unspecified)	POLI inh inconclusive
CC(C)C(=O)Nc1cccc(N2CCN(CCCN3C(=O)C4CCCCN4C3=O)CC2)c1 (stereo unspecified)	POLI inh 13µM (no result: GCN5L2 inh, POLB inh)
O.O.[Mn].[Mn].[Mn].[OH-].[OH-]	none (no result: GLS inhibitor, POLH inh, POLB inh, POLI inh)
Cc1cc(C=Nc2ccc(/C=C/c3ccnc4ccccc34)cc2)ccc1N(C)C	none (no result: GLS inhibitor, POLH inh, GCN5L2 inh, POLB inh)
Cc1ccc(C(=O)Nc2cccc(C(F)(F)F)c2)cc1NC(=O)c1nccn1C	POLB inh 39.8µM, POLI inh inconclusive
CC(=O)c1cccc(NC(=O)CSc2nc3ccccc3nc2Cc2ccc(F)cc2)c1	none
COc1ccc2c(COC(=O)c3ccc(C)c(S(=O)(=O)N4CCOCC4)c3)cc(=O)oc2c1	POLH inh 14µM, POLI inh inconclusive (no result: GCN5L2 inh, POLB inh)
CCCNC(=O)Cn1sc2nc(C)cc(C)c2c1=O	GCN5L2 inh 28µM
C=CSc1sc(Cl)c(N(CC)CC)c1[N+](=O)[O-]	POLH inh inconclusive, POLB inh 20µM, POLI inh inconclusive
c1coc(-c2nnc(-c3ccco3)nn2)c1	GLS inhibitor 7.9µM, POLH inh 8.9µM, POLB inh 7.9µM, POLI inh inconclusive, Pol kappa inh 18µM
O=C1c2ccccc2C(=O)N1/N=C/c1ccc(O)c(O)c1O	GLS inhibitor inconclusive, POLH inh 1.6µM, POLB inh inconclusive, POLI inh inconclusive, Pol kappa inh 1.4µM
Cc1cccc(/C(N)=N/OC(=O)c2ccoc2C)c1	none
CCOC(=O)c1cnc2cc(C(F)(F)F)ccc2c1N1CCN(c2cccc(Cl)c2)CC1	none
CCN(C(=O)COC(=O)c1ccc([N+](=O)[O-])o1)C1CCCCC1	POLH inh 89.1µM, POLI inh inconclusive, Pol kappa inh inconclusive (no result: POLB inh)
CC(=O)N1c2ccc(S(=O)(=O)Nc3ccc(Cl)cc3C)cc2CC1C (stereo unspecified)	none
Cc1ccc(-c2nc3ncccc3o2)cc1NC(=O)c1ccccc1Br	none
Cc1ccc2oc(-c3ccc(C)c(NC(=O)COc4ccc(Cl)cc4C)c3)nc2c1	POLI inh inconclusive (no result: GLS inhibitor, POLH inh, GCN5L2 inh, POLB inh)
O=C(COC(=O)c1cc(NS(=O)(=O)c2cccs2)ccc1O)Nc1ccc(F)c(F)c1F	GLS inhibitor 13µM
O=C1c2cccc3cccc(c23)C(=O)N1/N=C/c1ccc(O)cc1O	POLH inh inconclusive, POLB inh inconclusive
